Results as given in PubChem BioAssay.
Active and inactive are the calls of the source.

Assays:
[1] = binders of probe aFSTL3 on microarray, primary screen, stem cell growth factor project, biochemical, small-molecule microarray, fluorescence 635/667 (AID 1064); conditions: higher = more signal;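 also: measures binding of the biotinylated anti-FSTL3 antibody to printed compounds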
[2] = binders from COS7 lysate, DM2A8 probe, primary screen, torsin A project, cell lysate, small-molecule microarray, fluorescence 635/667 (AID 1065); conditions: higher = more signal, COS7 lysate expressing mutant human TOR1A
[3] = binders of probe aFGF2 on microarray, primary screen, stem cell growth factor project, biochemical, small-molecule microarray, fluorescence 635/667 (AID 1067); conditions: higher = more signal;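 also: measures binding of biotinylated aFGF2 protein to printed compounds on slides; z-score merges feature fluorescence and signal-to-noise across triplicate slides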
[4] = binders of probe aFGF10 on microarray, primary screen, stem cell growth factor project, biochemical, small-molecule microarray, fluorescence 635/667 (AID 1071); conditions: higher = more signal;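 also: score merges 667 nm spot intensity and signal to noise from triplicate slides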
[5] = target: Neurogenic locus notch homolog protein 2 (Homo sapiens) (UniProt Q04721); test: Notch2 binders on small-molecule microarrays, primary screen, biochemical, small-molecule microarray, 635 nm fluorescence, stem cell growth factors (AID 1073); conditions: Notch2 binding, higher = more signal
Neurogenic locus notch homolog protein 2 (Homo sapiens), sequence (Q04721 whole entry, looked up, canonical isoform): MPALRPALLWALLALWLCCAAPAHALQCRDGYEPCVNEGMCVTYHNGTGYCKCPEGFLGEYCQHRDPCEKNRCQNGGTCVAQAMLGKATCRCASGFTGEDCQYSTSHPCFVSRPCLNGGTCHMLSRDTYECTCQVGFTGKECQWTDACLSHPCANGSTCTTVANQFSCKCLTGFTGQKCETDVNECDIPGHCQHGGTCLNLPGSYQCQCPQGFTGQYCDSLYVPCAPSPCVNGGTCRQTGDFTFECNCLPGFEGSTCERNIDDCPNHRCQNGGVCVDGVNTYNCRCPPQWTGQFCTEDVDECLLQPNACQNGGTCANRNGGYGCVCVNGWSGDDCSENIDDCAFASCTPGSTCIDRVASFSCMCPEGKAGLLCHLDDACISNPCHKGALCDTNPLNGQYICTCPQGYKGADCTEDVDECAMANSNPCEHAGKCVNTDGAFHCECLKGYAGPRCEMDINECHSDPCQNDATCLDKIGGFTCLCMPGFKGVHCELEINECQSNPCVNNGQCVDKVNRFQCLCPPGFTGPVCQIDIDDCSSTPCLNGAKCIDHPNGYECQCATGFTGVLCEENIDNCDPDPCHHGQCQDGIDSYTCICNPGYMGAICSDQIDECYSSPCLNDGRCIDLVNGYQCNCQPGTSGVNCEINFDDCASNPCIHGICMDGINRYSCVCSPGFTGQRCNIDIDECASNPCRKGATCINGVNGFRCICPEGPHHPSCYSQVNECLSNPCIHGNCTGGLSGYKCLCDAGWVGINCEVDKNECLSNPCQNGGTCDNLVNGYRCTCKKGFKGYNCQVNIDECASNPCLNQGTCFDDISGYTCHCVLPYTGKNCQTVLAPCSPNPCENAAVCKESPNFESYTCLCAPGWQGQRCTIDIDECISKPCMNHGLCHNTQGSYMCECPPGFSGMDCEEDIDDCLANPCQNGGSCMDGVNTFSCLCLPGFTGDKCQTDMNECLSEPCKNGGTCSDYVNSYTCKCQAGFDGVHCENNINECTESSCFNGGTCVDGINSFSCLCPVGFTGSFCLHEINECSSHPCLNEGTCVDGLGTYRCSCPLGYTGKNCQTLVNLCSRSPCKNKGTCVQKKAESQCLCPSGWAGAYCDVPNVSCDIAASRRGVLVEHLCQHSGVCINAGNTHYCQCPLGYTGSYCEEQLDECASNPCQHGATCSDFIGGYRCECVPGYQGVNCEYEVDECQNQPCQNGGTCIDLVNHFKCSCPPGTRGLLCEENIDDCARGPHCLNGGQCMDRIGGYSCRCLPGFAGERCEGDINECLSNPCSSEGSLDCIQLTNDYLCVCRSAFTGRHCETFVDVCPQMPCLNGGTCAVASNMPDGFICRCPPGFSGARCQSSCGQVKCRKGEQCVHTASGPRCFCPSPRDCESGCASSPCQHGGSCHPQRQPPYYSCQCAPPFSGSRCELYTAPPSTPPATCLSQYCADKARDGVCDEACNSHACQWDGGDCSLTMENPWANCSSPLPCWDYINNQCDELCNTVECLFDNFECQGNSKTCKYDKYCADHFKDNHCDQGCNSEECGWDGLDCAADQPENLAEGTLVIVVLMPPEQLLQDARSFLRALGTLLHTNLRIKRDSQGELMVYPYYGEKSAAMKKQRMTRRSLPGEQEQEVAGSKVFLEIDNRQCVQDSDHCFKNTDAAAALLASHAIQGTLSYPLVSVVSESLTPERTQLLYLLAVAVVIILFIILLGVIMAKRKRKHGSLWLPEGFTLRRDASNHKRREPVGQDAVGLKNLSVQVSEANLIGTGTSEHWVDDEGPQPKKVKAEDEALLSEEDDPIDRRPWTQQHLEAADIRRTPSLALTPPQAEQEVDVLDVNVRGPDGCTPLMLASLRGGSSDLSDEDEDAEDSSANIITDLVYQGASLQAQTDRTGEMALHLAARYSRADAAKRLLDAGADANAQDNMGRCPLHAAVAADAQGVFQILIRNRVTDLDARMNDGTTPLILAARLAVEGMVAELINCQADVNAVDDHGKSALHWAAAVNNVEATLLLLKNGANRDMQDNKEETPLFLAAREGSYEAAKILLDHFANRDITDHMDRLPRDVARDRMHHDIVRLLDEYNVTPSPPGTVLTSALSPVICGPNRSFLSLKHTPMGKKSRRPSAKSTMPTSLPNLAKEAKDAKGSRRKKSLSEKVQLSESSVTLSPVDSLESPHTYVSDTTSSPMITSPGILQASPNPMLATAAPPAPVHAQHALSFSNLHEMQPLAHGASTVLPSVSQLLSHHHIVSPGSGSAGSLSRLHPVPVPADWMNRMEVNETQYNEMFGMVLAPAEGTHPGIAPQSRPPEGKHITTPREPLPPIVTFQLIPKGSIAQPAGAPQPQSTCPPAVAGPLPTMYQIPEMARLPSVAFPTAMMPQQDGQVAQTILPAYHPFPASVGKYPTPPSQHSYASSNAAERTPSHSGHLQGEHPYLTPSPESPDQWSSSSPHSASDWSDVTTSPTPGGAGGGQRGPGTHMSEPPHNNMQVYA

[6] = target: Pro-neuregulin-1, membrane-bound isoform (Homo sapiens) (UniProt Q02297); test: NRG1 binders on small-molecule microarrays, primary screen, psychiatric disease protein project, biochemical, small-molecule microarray, fluorescence 635/667 (AID 1075); conditions: NRG1 binding, 635 nm fluorescence, higher = more signal;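 also: score combines 667 nm spot fluorescence with signal to noise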
Pro-neuregulin-1, membrane-bound isoform (Homo sapiens), sequence (Q02297 whole entry, looked up, the tested form may be a part, canonical isoform): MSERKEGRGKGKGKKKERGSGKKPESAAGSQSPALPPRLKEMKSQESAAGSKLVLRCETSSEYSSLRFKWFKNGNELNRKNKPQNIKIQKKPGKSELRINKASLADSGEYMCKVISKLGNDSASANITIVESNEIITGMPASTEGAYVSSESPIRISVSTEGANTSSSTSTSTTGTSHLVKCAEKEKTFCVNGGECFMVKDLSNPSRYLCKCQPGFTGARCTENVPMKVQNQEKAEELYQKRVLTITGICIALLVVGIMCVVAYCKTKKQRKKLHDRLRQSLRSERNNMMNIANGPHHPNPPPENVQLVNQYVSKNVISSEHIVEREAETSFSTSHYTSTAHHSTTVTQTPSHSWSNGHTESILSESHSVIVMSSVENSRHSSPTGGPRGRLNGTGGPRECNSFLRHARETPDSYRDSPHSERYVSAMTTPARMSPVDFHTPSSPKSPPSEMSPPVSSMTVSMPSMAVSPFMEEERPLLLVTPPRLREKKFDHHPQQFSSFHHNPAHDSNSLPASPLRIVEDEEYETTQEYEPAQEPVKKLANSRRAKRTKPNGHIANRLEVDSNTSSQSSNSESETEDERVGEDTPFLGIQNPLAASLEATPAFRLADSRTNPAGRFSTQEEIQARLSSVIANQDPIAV

[7] = tested on: Neuregulin-1 EGF-like domain; test: binders of neuregulin-1 EGF-like domain, primary screen, biochemical, small-molecule microarray, 635 nm fluorescence (AID 1081); conditions: small-molecule microarray binding, higher = more signal;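 also: binding of the protein to compounds printed on small-molecule microarray slides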
[8] = FRG1 promoter luciferase signal modulators, primary screen, FRG1 inhibition for FSHD, cell-based, C2C12 myotubes, firefly/Renilla luciferase, luminescence (AID 1084); conditions: higher = more signal, called active from +8 up or from −8 down
[9] = binders of probe aFST on microarray, primary screen, stem cell growth factor project, biochemical, small-molecule microarray, fluorescence 635/667 (AID 1086); conditions: higher = more signal;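 also: score merges 667 nm fluorescence with signal-to-noise of each printed compound spot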
[10] = binders of probe aHhip on microarray, primary screen, stem cell growth factor project, biochemical, small-molecule microarray, fluorescence 635/667 (AID 1087); conditions: higher = more signal;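 also: score merges spot fluorescence at 667nm with spot signal to noise ratio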

Row | Structure (SMILES) | composite z-score [1] | composite z-score [2] | composite z-score [3] | composite z-score [4] | composite z-score [5] | composite z-score [6] | composite z-score [7] | z-score [8] | composite z-score [9] | composite z-score [10]
1 | O=C1O[C@H](c2ccccc2)[C@H](c2ccccc2)N2[C@H]1[C@@H](C(=O)NC[C@H](O)c1ccccc1)[C@]1(C(=O)Nc3ccc(C#CC4=CCCCC4)cc31)[C@H]2c1ccc(O)cc1 | 0.84 | 0.891 | 0.146 | 0.962 | 0.671 | 1.4 | 1.16 | 0.733 (inactive) | 0.826 | -0.0618
2 | CO[C@H]1O[C@H](CO)[C@@H](OC(=O)Nc2ccc(C(F)(F)F)cc2)[C@H](OC(=O)Nc2ccccc2)[C@@H]1OC(=O)Nc1ccccc1 | -0.181 | -0.0087 | 0.113 | 0.392 | 1.29 | 0.781 | 0.879 | 5.33 (inactive) | 0.234 | -0.188
3 | CCOC(=O)C1=CC[C@@H](c2cccc(Cl)c2)N(S(=O)(=O)c2ccc(C)cc2)[C@H]1c1ccc(C#N)cc1 | 0.128 | 0.0669 | 0.104 | 0.862 | 1.65 | 1.61 | 1.15 | -0.534 (inactive) | 0.751 | 0.0274
4 | C=CCC(OC(C)=O)[C@@H]1[C@@H](N(Cc2ccc(-c3cccc(C(F)(F)F)c3)o2)C(=O)Cc2ccc(OC)cc2)c2cc(OCCCO)ccc2N1C(=O)Cc1ccc(OC)cc1 (stereo not given in full) | -0.0741 | 0.185 | -0.0739 | -0.118 | -0.17 | 0.783 | -0.92 | 0.0712 (inactive) | -0.239 | -0.16
5 | CCN(CC)c1ccc(N2CC=CC34O[C@@H]5C=CCOC(=O)[C@@H]5[C@H]3C(=O)N(CCCCCO)[C@@H]4C2=O)cc1 (stereo not given in full) | 0.594 | 2.08 | -0.129 | -0.39 | -0.866 | 1.42 | 1.53 | -0.309 (inactive) | -0.409 | -0.0618
6 | COCCOC(=O)N1C(=O)[C@@]2(c3ccccc31)[C@H](c1ccc(O)cc1)N1[C@H](c3ccccc3)[C@H](c3ccccc3)OC(=O)[C@H]1[C@@H]2C(N)=O | 0.113 | 0.192 | -0.106 | -0.304 | -0.818 | 0.178 | 0.651 | -1.16 (inactive) | -0.722 | -0.226
7 | [N-]=[N+]=NCc1ccccc1[C@H]1OC(c2ccc(OCCCO)cc2)=N[C@@]1(Cc1ccccc1)C(=O)NCC(O)CO (stereo not given in full) | 0.835 | 0.768 | -0.127 | 0.407 | 0.641 | 1.65 | 0.565 | -0.0633 (inactive) | 0.1 | -0.146
8 | C=CC[C@@]1(C(N)=O)N=C(c2ccc(OCCCO)cc2)O[C@@H]1c1ccccc1N=[N+]=[N-] | 1.68 | 0.444 | 0.069 | 1.08 | 1.13 | 1.5 | 1.34 | 2.64 (inactive) | 1.03 | 0.0769
9 | CC(=O)N1Cc2ccccc2C[C@@]2(N=C(c3ccc(OCCCO)cc3)O[C@H]2c2ccccc2)C1=O | 0.136 | 0.0287 | 0.0933 | 0.145 | 1.09 | 1.54 | 1.31 | -3.53 (inactive) | 1.55 | -0.393
10 | CC(C)C(CO)N1C(=O)[C@@H]2[C@H]3C(=O)OCC=C[C@H]3OC23C=CCN(c2ccc4ccccc4c2)C(=O)[C@@H]13 (stereo not given in full) | 0.316 | -0.377 | -0.169 | -0.134 | -1.13 | 0.187 | -0.111 | 0.125 (inactive) | -0.527 | 0.0373
11 | C=CCN1C(=O)[C@]2(COC(c3ccc(OCCCO)cc3)=N2)Cc2ccccc21 | 0.842 | 0.33 | 0.136 | 0.115 | 0.595 | 0.977 | 1.08 | -0.664 (inactive) | 0.258 | -0.3
12 | COCCOC(=O)N1C(=O)[C@@]2(c3cc(C#Cc4ccc(OC)cc4)ccc31)[C@H](c1ccc(O)cc1)N1[C@H](c3ccccc3)[C@H](c3ccccc3)OC(=O)[C@H]1[C@@H]2C(=O)N1CCN(c2ncccn2)CC1 | -0.867 | 0.47 | -0.0225 | 0.381 | 0.846 | 0.467 | 1.13 | -0.431 (inactive) | 0.619 | -0.132
13 | O=c1cccc(-c2ccc3ccccc3c2)o1 | 0.636 | -0.0452 | 0.114 | -0.183 | -0.383 | -0.288 | -0.602 | 7.42 (inactive) | 0.389 | -0.0022
14 | COC(=O)[C@@]1(Cc2ccc(OC)cc2)[C@H]2c3cc(C(=O)N4CCCC4)n(CCc4ccccn4)c3C[C@H]2CN1C(=O)c1ccccc1 | 0.587 | -0.0862 | 0.233 | 0.291 | 1.42 | 1.81 | 1.13 | 3.33 (inactive) | 0.462 | 0.251
15 | CC(C)(C)OC(=O)CC[C@@]1(C(N)=O)N=C(c2ccc(OCCCO)cc2)O[C@@H]1c1ccccc1N=[N+]=[N-] | 0.0551 | 1.86 | 0.0354 | 1.23 | 1.46 | 0.798 | 1.36 | 3.06 (inactive) | 0.18 | -0.0645
16 | COC(=O)[C@@]1(Cc2ccc(OC)cc2)[C@H]2c3cc(C(=O)N(C)C)n(CCSCCO)c3C[C@H]2CN1C(=O)c1ccccc1 | 0.172 | -0.233 | 0.164 | 0.979 | 1.61 | 1.47 | 1.22 | -1.35 (inactive) | 0.547 | -0.04
17 | O=C(CS)NCCCCCCNC(=O)[C@H]1C[C@H]2C(=O)N3CCC[C@H]3C(=O)N2[C@H]1c1ccc(O)cc1 | 0.112 | -0.0248 | -0.0759 | -0.15 | -0.183 | 0.883 | 1.31 | 1.04 (inactive) | 0.416 | 0.0749
18 | CC(C)[Si]1(C(C)C)O[C@@H](c2ccccc2)c2cc(-c3ccc(-c4ccc(Cl)c(Cl)c4)o3)nc(CCc3ccccc3)c21 | 0.662 | -0.56 | -0.16 | -0.641 | -0.868 | -0.345 | -0.314 | 0.838 (inactive) | -0.363 | 0.269
19 | [N-]=[N+]=NCc1ccccc1C[C@]1(C(=O)NCCN2CCOCC2)N=C(c2ccc(OCCCO)cc2)O[C@H]1c1ccccc1CN=[N+]=[N-] | -0.199 | -0.671 | 0.0011 | 1.12 | 1.03 | 1.11 | 1.2 | -0.0883 (inactive) | 1.26 | 0.0139
20 | C[N+](C)(C)CCCC[C@@H]1NC(=O)[C@@H]2C[C@H](C(=O)NCCCCCCNC(=O)CS)[C@H](c3cccc(OCCO)c3)N2C1=O | -0.145 | 0.976 | -0.132 | -0.459 | -0.395 | 0.612 | 1.36 | -0.944 (inactive) | -0.713 | -0.0193
21 | COCCOC(=O)N1C(=O)[C@@]2(c3cc(C#CC4(O)CCCCCC4)ccc31)[C@H](c1ccc(O)cc1)N1[C@H](c3ccccc3)[C@H](c3ccccc3)OC(=O)[C@H]1[C@@H]2C(=O)N1CCc2cc(OC)c(OC)cc2C1 | 0.244 | -0.287 | -0.116 | -0.432 | -1.54 | 0.449 | 0.0919 | 0.0543 (inactive) | -0.538 | -0.268
22 | COCCCNC(=O)[C@@]1(C)c2ccccc2C(=O)N(Cc2ccccc2)[C@H]1c1ccc(CO)cc1 | 0.235 | 0.0748 | -0.173 | -0.979 | -1.19 | 1.88 | 1.5 | -1.24 (inactive) | -0.353 | -0.147
23 | COC(=O)[C@@]1(Cc2ccc(F)cc2)[C@H]2c3cc(C(=O)N(C)C)n(Cc4ccccn4)c3C[C@H]2CN1C(=O)c1ccccc1 | 0.449 | 0.55 | 0.25 | 0.658 | 1.65 | 1.42 | 1.38 | 3.37 (inactive) | 1.55 | 1.49
24 | NC(=O)NCC#Cc1ccc2c(c1)[C@]1(C(=O)N2)[C@H](c2ccc(O)cc2)N2[C@H](c3ccccc3)[C@H](c3ccccc3)OC(=O)[C@H]2[C@@H]1C(=O)N1CCN(c2ncccn2)CC1 | 0.687 | 0.585 | 0.0021 | 0.516 | 0.0269 | 0.302 | 0.562 | -1.09 (inactive) | 0.38 | -0.191
25 | CC(C)NC(=O)[C@@H]1c2ccccc2C(=O)N(C2CCCCC2)[C@H]1c1ccc(CO)cc1 | 0.0605 | 0.562 | 0.0703 | 0.74 | 0.851 | 1.15 | 1 | 0.492 (inactive) | 0.333 | -0.216
26 | C=CCN1Cc2ccccc2C[C@]2(N=C(c3ccc(OCCCO)cc3)O[C@@H]2c2ccccc2)C1=O | 0.211 | 0.363 | -0.0883 | -0.147 | 0.977 | 0.414 | 1.35 | -3.57 (inactive) | 0.607 | 0.0722
27 | Cc1ccc(N2C(=O)c3ccccc3[C@](C)(C(=O)NCCN3CCOCC3)[C@@H]2c2ccc(CO)cc2)nc1 | 1.54 | -0.653 | -0.0249 | -0.112 | -1.41 | -0.819 | 0.0367 | 0.517 (inactive) | -0.748 | -0.287
